IDE exosite FP: exo-site inhibitors of human IDE, primary screen, biochemical, fluorescence anisotropy, probe displacement; purified IDE, FL-6b probe fluorescence polarization; hits give low values; z-score at 20 µM; Insulin-degrading enzyme (Homo sapiens), P14735; 17,000 tested, 6.3% active;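 active means z-score of -3 or lower, meaning strong loss of probe binding signal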;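 further: His-tagged human IDE residues 42-1019 made in E. coli with 30 nM FL-6b probe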
Target sequence (P14735 42-1019 limits assumed): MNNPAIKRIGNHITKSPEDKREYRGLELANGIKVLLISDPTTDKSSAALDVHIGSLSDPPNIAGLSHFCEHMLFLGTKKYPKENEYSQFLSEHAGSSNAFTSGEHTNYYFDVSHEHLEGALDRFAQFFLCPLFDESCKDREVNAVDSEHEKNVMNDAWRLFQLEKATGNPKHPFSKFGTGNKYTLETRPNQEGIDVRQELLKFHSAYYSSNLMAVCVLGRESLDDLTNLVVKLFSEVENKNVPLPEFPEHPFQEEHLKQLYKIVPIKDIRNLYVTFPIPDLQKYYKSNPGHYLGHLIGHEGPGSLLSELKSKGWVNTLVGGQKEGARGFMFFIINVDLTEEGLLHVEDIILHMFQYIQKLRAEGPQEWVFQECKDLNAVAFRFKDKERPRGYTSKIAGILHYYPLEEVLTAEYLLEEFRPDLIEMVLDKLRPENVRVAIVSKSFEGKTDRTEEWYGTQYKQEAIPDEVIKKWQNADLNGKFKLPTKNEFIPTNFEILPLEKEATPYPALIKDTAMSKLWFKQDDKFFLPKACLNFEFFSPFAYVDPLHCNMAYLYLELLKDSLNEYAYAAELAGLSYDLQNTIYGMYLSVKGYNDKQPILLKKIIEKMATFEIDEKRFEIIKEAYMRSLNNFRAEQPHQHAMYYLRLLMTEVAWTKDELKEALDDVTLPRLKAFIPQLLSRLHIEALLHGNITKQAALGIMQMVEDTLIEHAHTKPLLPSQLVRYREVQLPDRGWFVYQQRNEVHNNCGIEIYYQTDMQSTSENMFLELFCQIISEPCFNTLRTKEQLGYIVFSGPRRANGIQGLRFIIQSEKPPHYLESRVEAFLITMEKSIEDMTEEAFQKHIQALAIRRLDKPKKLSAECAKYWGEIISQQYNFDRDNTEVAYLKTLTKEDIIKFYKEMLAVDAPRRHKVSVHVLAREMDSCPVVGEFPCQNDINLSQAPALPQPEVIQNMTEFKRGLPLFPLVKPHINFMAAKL
An asterisk follows results filed as active; ! = a repeat was not active. Shown is part of a subset that was picked to be rich in hits.

SMILES	IDE exosite FP
Cc1cccc(-c2ccc(C3[C@@H]4CN(C(=O)Cc5ccncc5)C[C@H]3N4)cc2)c1 (stereo partly specified)	0.11
COc1ccc(S(=O)(=O)Nc2ccc3c(c2)CC(=O)N([C@@H](C)CO)C[C@H](C)[C@@H](CN(C)C(=O)Nc2c(C)noc2C)O3)cc1	1.5
O=C1N[C@H](Cc2ccccc2)COCc2cnnn2CC[C@@H]1Cc1ccc(-c2ccccc2)cc1	1.2
O=C(N[C@H]1C=C[C@H](CC(=O)N2CCN(c3ccccc3)CC2)O[C@@H]1CO)c1ccccc1	3
O=C(Nc1cccc(F)c1)N1C[C@@H]2[C@H](c3ccccc31)[C@H](CO)N2C(=O)Cc1ccccn1	0.29
O=C(NC1CCCC1)N1CC(=O)N2[C@H](CO)[C@@H](c3ccc(/C=C/c4ccccc4)cc3)[C@@H]2C1	0.29
C[C@@H]1CN([C@H](C)CO)C(=O)c2ccccc2-c2ccccc2CO[C@@H]1CN(C)C(=O)Nc1cccc(C(F)(F)F)c1	0.49
COCC(=O)N1[C@H](C(=O)NCc2ccccc2)[C@@H](CO)[C@@H]2Cn3c(cccc3=O)[C@@H]21	-0.082
Cc1ccc(-c2ccc([C@H]3[C@H](CO)N4C(=O)CN(C(=O)c5cccnc5)C[C@@H]34)cc2)cc1	-3.2*
COCC(=O)N1C[C@@H]2[C@H](c3ccccc31)[C@@H](CO)N2C(=O)c1ccccc1F	2.4
N#C[C@H]1[C@@H](c2ccccc2)[C@H](CO)N1C(=O)c1cccnc1	3.6
COc1ccccc1NC(=O)N1CCCCN2[C@H](C1)[C@H](c1ccc(-c3cccc(C)c3)cc1)[C@@H]2CO	2.2
O=C(c1ccncc1)N1CC(=O)N2[C@H](CO)[C@@H](c3ccc(-c4cccnc4)cc3)[C@@H]2C1	0.55
O=S(=O)(Cc1ccccc1)N1[C@@H]2CNC[C@H]1C2c1ccc(-c2ccccc2)cc1 (stereo partly specified)	-0.66
CN(C)C(=O)c1ccc(-c2ccccc2[C@H]2[C@@H](CO)N(C(=O)C3CC3)[C@H]2C#N)cc1	-0.42
CC(=O)N(C)C[C@@H]1[C@H](c2ccc(-c3ccccc3F)cc2)[C@H](CO)N1C(C)=O	0.44
COC(=O)C[C@H]1CC[C@H]2[C@@H](COc3ccc(NC(=O)Nc4cccc(C#N)c4)cc3C(=O)N2C)O1	-0.32
O=C(c1ccc(F)cc1)N1CCCCN2[C@H](CO)[C@@H](c3ccc(/C=C/c4ccccc4)cc3)[C@H]2C1	-2.3
CCS(=O)(=O)N1[C@H](CO)[C@H](c2ccc(C3=CCCCC3)cc2)[C@@H]1C#N	1.3
O=C(CN1CCOCC1)N1CCCCN2[C@H](CO)[C@@H](c3ccc(C#Cc4ccccc4)cc3)[C@H]2C1	-3.3*
CCCC#Cc1ccc([C@@H]2[C@@H](CO)N3CCCCN(Cc4cncnc4)C[C@H]23)cc1	3.7
CN(C)CC#Cc1ccc([C@H]2[C@H](CO)N3CCCCN(C(=O)Nc4ccc(F)cc4)C[C@@H]23)cc1	0.7
CCC(=O)N1CC(=O)N2[C@H](C1)[C@@H](c1ccc(-c3ccccc3F)cc1)[C@@H]2CO	-8*
COc1ccc(-c2ccc([C@@H]3[C@@H](C#N)N(C(=O)c4cccnc4)[C@H]3CO)cc2)cc1	2.8
O=C(c1ccncc1)N1CCCCN2[C@H](C1)[C@H](c1ccc(-c3ccccc3)cc1)[C@@H]2CO	1.9
SMILES	IDE exosite FP
O=C(Nc1ccccc1F)N1CCCCN2[C@H](CO)[C@H](c3ccc(C#Cc4cccnc4)cc3)[C@H]2C1	-6.9*
O=C(CC1CC1)N1CC(=O)N2[C@H](CO)[C@@H](c3ccc(C#Cc4ccc(F)cc4)cc3)[C@H]2C1	0.27
O=C(c1cnccn1)N1CC(=O)N2[C@H](C1)[C@H](c1ccc(-c3cccc(F)c3)cc1)[C@@H]2CO	-0.65
O=C(C1CCC1)N1CC(=O)N2[C@@H](CO)[C@@H](c3ccc(C4=CCCCC4)cc3)[C@@H]2C1	-3.9*
Cc1cccc(-c2ccc([C@@H]3[C@H]4CN(C(=O)NC(C)C)CCCCN4[C@H]3CO)cc2)c1	-12*
CN(C)CC#Cc1ccc([C@@H]2[C@@H](CO)N3CCCCN(C(=O)C4CCC4)C[C@H]23)cc1	0.61
CCC(=O)N1CCCCN2[C@H](C1)[C@@H](c1ccc(C#Cc3cccnc3)cc1)[C@@H]2CO	-2.4
CO[C@H](CN(C)CC1CCOCC1)[C@H](C)CN(C(=O)Nc1ccc(F)cc1)[C@@H](C)CO	1.7
COc1ccccc1-c1ccc([C@@H]2[C@@H](CO)N(C(=O)CN(C)C)[C@H]2C#N)cc1	-15*
COCC#Cc1ccc([C@@H]2[C@@H](CO)N3CCCCN(Cc4ccncc4)C[C@H]23)cc1	2.6
COc1ccccc1S(=O)(=O)N(C)C[C@@H]1OCc2cn(nn2)CCCC(=O)N([C@@H](C)CO)C[C@@H]1C	-1.8
C[C@H](CO)N1C[C@H](C)[C@H](CN(C)C(=O)Nc2ccc(-c3ccccc3)cc2)OCc2ccccc2-c2ccccc2C1=O	-1.7
CN1C(=O)c2cc(NS(C)(=O)=O)ccc2OC[C@H]2O[C@@H](CC(=O)NCc3ccccc3)CC[C@@H]21	0.18
C(=C\c1ccc(C2[C@H]3CNC[C@@H]2N3Cc2ccccn2)cc1)/c1ccccc1 (stereo partly specified)	-3.8*!
O=S(=O)(c1ccccc1)N1CCCCN2[C@H](C1)[C@H](c1ccc(-c3cncnc3)cc1)[C@@H]2CO	4.7
COCC(=O)N1CC(=O)N2[C@H](C1)[C@H](c1ccc(C#Cc3cccnc3)cc1)[C@@H]2CO	1.4
CC(C)NC(=O)N1[C@H](CO)[C@H](c2ccccc2-c2ccc(F)cc2)[C@@H]1C#N	-1.3
N#C[C@H]1[C@@H](c2ccc(-c3ccccc3F)cc2)[C@H](CO)N1C(=O)C1CC1	-0.079
OC[C@@H]1[C@H](c2ccc(C#Cc3ccccc3)cc2)[C@H]2CN(Cc3cncnc3)CCCCN12	-8.5*
CCC(=O)N1CC(=O)N2[C@H](CO)[C@H](c3ccc(-c4ccccc4F)cc3)[C@H]2C1	-7.4*
COc1ccccc1C#Cc1ccc([C@H]2[C@@H](CO)N3CCCCN(C(=O)C4CCC4)C[C@H]23)cc1	-10*
O=C(Nc1ccccc1F)N1CCCCN2[C@H](C1)[C@@H](c1ccc(/C=C/c3ccccc3)cc1)[C@@H]2CO	-2.7
OC[C@H]1[C@H](c2ccc(-c3ccccc3)cc2)[C@H]2CN(Cc3cncnc3)CCCCN21	0.9
COc1cccc(C(=O)N2C[C@@H]3[C@H](c4ccccc42)[C@H](CO)N3C(=O)c2cccc(F)c2)c1	1.8
COc1ccc(-c2ccc(C3[C@H]4CNC[C@@H]3N4S(=O)(=O)Cc3ccccc3)cc2)cc1 (stereo partly specified)	0.067
C/C=C/c1ccc([C@H]2[C@@H](CO)N(C(=O)CC)[C@@H]2CNC(=O)C2CC2)cc1	3.7

Assay outcomes as filed in PubChem.
